# High-throughput results: PubChem BioAssay, several laboratories
# A selection: hits, their analogues and other compounds. The true share with any hit is near 5.4%.
# HSF1 inh = HSF1 inhibition; NIH3T3-HGL HSE-luciferase, MG132-induced, luminescence 8 h; hits give low values; activity change, negative = inhibition, % at 7.5 µM (by protocol); 0.77% of 300,000 active;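 active = more than half of replicate wells show activity change below -50%, luminescence cut by over half; inconclusive = some wells, but at most half, below -50%; inactive = no replicate well below -50%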;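 also: luciferase reports HSF-1 transcriptional activity via heat shock element; 0% = median of DMSO wells and -100% = zero luminescence signal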
# HSF-1 act = increases HSF-1 driven luciferase reporter signal; 1.7% of 300,000 active; AID 504408; NIH3T3-HGL HSF-1 luciferase reporter, MG132, 8 h; 100% = twice DMSO control signal; activation, % at 9 µM;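 active = mean replicate activation of at least 50% with a set share of replicates each reaching 50%; inconclusive = only one of those two conditions met; inactive = mean below 50% and too few replicates reaching it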;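 also: 0% = median of the neutral control wells and 100% = twice that signal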
# GAA850 FXN act = frataxin GAA850 promoter activation; HEK293 lucGAA850 FXN promoter luciferase reporter, 24 h; percent of 10 µM SAHA response; 0.56% of 360,000 active; activation, % at 6 µM;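 active = activation above the average of all compounds screened plus 3 SD, cutoff fixed separately per campaign, cut at about 7.5% in these data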;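 also: 0% = DMSO wells and 100% = 10 µM SAHA wells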
# AHR act = activates the human aryl hydrocarbon receptor. AHR-responsive luciferase reporter cells, luminescence. P35869. activation, % at 5 µM. 2.5% of 320,000 active; in the data active = activation above about 47%;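 also: 0% = vehicle wells and 100% = reference agonist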
# NR0B1 inh = NR0B1 (DAX1) inhibition; HEK293 Gal4-DAX1 luciferase reporter, luminescence; inhibition, % at 6.75 µM; 0.99% of 340,000 active;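 active = inhibition above the mean over all tested compounds plus 3 SD, cut at about 4.2% in these data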;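 also: 0% = DAX1-transfected cells with DMSO and 100% = empty-vector control cells with DMSO; inhibition shows as a rise in luminescence from relieved DAX1 repression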
# Target sequence (P51843 207-470 limits assumed): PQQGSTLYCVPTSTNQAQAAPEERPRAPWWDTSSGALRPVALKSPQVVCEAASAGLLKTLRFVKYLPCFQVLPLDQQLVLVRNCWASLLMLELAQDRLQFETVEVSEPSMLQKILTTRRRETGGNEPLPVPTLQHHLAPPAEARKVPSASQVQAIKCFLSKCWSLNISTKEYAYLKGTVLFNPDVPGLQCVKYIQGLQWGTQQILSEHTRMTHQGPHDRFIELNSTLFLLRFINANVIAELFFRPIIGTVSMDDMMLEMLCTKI
# Numbers without * were called inactive; u = inconclusive; x = no result given.
SMILES,HSF1 inh,HSF-1 act,GAA850 FXN act,AHR act,NR0B1 inh
O=C(NC(=S)Nc1ccc(N2CCCCC2)cc1)c1ccc2c(c1)OCCO2,-61*,-66,-2,0,0
CN(C)c1ccc(N=Nc2nc3ccccc3n2C)cc1,-83*,-86,-11,1,-7
Cc1ccccc1NS(=O)(=O)c1ccc(C2CNC(=O)C2)cc1 (centres undefined),-4,-3,-2,8,1
O=C(Cc1csc(Nc2nc(=S)[nH]c3ccccc23)n1)N1CCN(c2cccc(C(F)(F)F)c2)CC1,-7,16,1,15,0
COc1ccc(OC)c2c1sc(=NC(=O)C1COc3ccccc3O1)n2C (centres undefined),3,17,1,1,1
COc1ccc(CNCC(O)COc2ccc(C(C)(C)c3ccccc3)cc2)cc1 (centres undefined),109,194*,3,2,0
Cc1nc(Nc2ccc(C(=O)O)cc2)sc1-c1ccccc1,-5,10,4,14,1
CC(C)[C@H](NC(=O)OCc1ccccc1)C(=O)OCC(=O)N1CCN(c2ccccc2)CC1,9,12,1,2,1
O=C1CC(c2cccc([N+](=O)[O-])c2)c2c(ccc3ccccc23)N1 (centres undefined),25,53*,-4,2,-2
CCOC(=O)c1c(S(=O)(=O)N2CCCCC2C)c(C)n(C)c1C (centres undefined),-88*,-91,1,2,0
Cc1ccc(-c2[nH]nc(N)c2N=Nc2ccccc2C)cc1,-8,5,1,62*,-1
Cn1c(N)c(C(=O)N2CCN(c3ccccc3)CC2)c(=O)n(C)c1=O,x,x,2,x,1
Cc1ccnc(N/C=C/C(=O)c2ccc(Br)cc2)c1,26,u,6,x,0
O=C(CNC(=O)c1ccccc1F)N/N=C/c1cccnc1,-3,3,2,3,1
Cc1c(/C(O)=C2/C(=O)C(=O)N(Cc3cccnc3)C2c2cccs2)cnn1-c1ccccc1 (centres undefined),-64*,-68,-7,-1,2
O=C(COC(=O)c1n[nH]c2ccccc12)Nc1ccccc1,1,22,6,3,10*
COc1cccc(NC(=O)c2nnn(CCc3ccccc3)c2N)c1,15,33,5,3,6.0*
NC(=O)CSc1nc2ccccc2c(=O)n1Cc1ccco1,4,8,1,4,-1
CSc1ccc(CN2C(=O)C(F)(F)Oc3c(C(C)=O)cccc32)cc1,x,x,-1,x,x
COc1ccc(/C=N/Nc2nc(-c3cccnc3)nc3ccccc23)cc1OC,-1,-21,-3,68*,-2
O=C(CCC(=O)N(CC(=O)NC1CCCC1)Cc1ccccc1Cl)Nc1nccs1,-8,1,0,-1,0
Clc1cccc(NCc2ccccc2)n1,0,-11,7,3,4.9*
CCOC(=O)c1c(CN2CCC(C)CC2)n(C)c2cc(Br)c(OC)cc12,59,94*,0,3,4.9*
O=C1CN(C(=O)CNC(=O)c2cccc(Cl)c2)c2ccccc2N1,-5,0,-2,9,3
COc1cc(C(=O)NCC(c2cccs2)N2CCc3ccccc32)cc(OC)c1OC (centres undefined),27,36,-5,48*,-1
SMILES,HSF1 inh,HSF-1 act,GAA850 FXN act,AHR act,NR0B1 inh
CCN1CCN(c2cc(N3CCN(C(=O)c4ccco4)CC3)c3c4c(onc24)-c2ccccc2C3=O)CC1,-3,6,3,9,0
Cn1ncc(N)c1C(=O)Nc1cccc(C(F)(F)F)c1,-4,-10,-1,46,1
NC(=Nc1nc(-c2ccccn2)cc2ccccc12)c1ccccn1,57*,57*,3,x,-4
Cn1c(CNC(=O)CCNC(=O)c2cccc(F)c2)cc(=O)n(C)c1=O,-9,-13,0,0,1
CCOc1cc(/C=N/NC(=O)C2CCCC2)ccc1OC(C)C,3,-8,2,4,0
COc1ccc(CN(CC(=O)NCCc2ccccc2)C(=O)CCC(=O)Nc2ccccn2)cc1,-3,-7,0,0,0
CCn1nc(C)cc1-c1nnc(Sc2ncc([N+](=O)[O-])s2)n1C,80,122*,-9,2,-4
O=c1[nH]c2cc3c(cc2cc1CN(Cc1nnnn1CC1CCCO1)C1CCCCC1)OCO3 (centres undefined),8,23,1,56*,0
CCN1C(=O)c2ccccc2S(=O)c2ccc(C(=O)NCc3ccc(OC)cc3)cc21 (centres undefined),-87*,-90,1,14,1
COc1cc(C(=O)NCc2nnc(SCC(=O)Nc3cc(C)cc(C)c3)o2)cc(OC)c1OC,-56*,-67,-2,2,2
Cc1cc(-c2ccccc2)nc(N/N=C/c2ccccc2F)n1,12,24,4,68*,-1
CCOC(=O)c1snc(C(=O)NC2CCCCC2)c1N,32,61*,5,2,1
COc1ccc([C@@H]2C[C@@H](c3ccccc3)Oc3cc(C)cc(C)c32)cc1,-12,6,2,x,2
NS(=O)(=O)c1ccc(N/N=C/c2ccccc2C(=O)O)c([N+](=O)[O-])c1,23,61*,2,26,0
Cc1cc(NC(=O)c2cccnc2)ccc1Br,16,31,4,14,3
COc1ccc2nc(COC(=O)c3cccc([N+](=O)[O-])c3)c(C(C)=O)[n+]([O-])c2c1,-7,-4,2,1,1
O=S1(=O)c2cccc3cccc(c23)N1Cc1nnc(-c2ccccc2Br)o1,55,73*,0,-3,-2
CC1CC(C)CN(S(=O)(=O)c2cccc(C(=O)N3CCN(c4ccc(F)cc4)CC3)c2)C1 (centres undefined),x,x,-3,3,-1
Cc1cc(Nc2ccccc2Cl)n2nnnc2n1,-7,-20,2,1,0
COc1ccccc1Nc1nc(-c2sc(NC(=O)c3ccccc3)nc2C)cs1,9,12,1,28,1
CCCC1C(C(=O)OCC)=C(C)NC(C)=C1C(=O)OCC,4,11,-2,57*,-1
COc1ccc(C(=O)NC2CCCCCC2)cc1S(=O)(=O)N1CCCc2ccccc21,-3,-10,-1,-11,-1
CCOc1ccc(NC2OCC(O)C(O)C2O)c([N+](=O)[O-])c1 (centres undefined),0,14,2,1,2
O=C(CCC(=O)c1ccc(Br)cc1)Nc1cccnc1,-85*,-88,0,13,2
O=C(CCN=C1NS(=O)(=O)c2ccccc21)Nc1ccc(Cl)cc1F,x,x,-1,-1,0
Cc1ccc(NC(=O)CSCC(=O)NNC(=O)c2nn(C)c(=O)c3ccccc23)cc1,x,x,0,0,-1
CC(=O)c1ccccc1NC(=O)COC(=O)CN1C(=O)C2CCCCC2C1=O (centres undefined),x,x,1,7,1
COc1cccc(CNc2ccc([N+](=O)[O-])cc2Cl)c1O,72,97*,3,0,0
COc1ccc(C)cc1S(=O)(=O)N1CCN(C)CC1c1ccccc1 (centres undefined),x,x,3,-1,-1
